Experimental data taken from PubChem BioAssay AID624330 (Southern Research Specialized Biocontainment Screening …, 2012).
Out of some 340,000 compounds screened, about 2,100 (0.62%) were called active. A selection follows. Results with a measured potency or affinity are listed apart. A number with no mark means an inactive call.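 The calls were made as follows: active = first-screen hits whose inhibition reached a set limit at any dose in the follow-up dose series; inconclusive = inhibition above the set first-screen limit but never retested; inactive = the rest.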

biological target: Rac GTPase-activating protein 1 (Homo sapiens) (UniProt Q9H0H5); experiment: MgcRacGAP GTPase-activating activity inhibitors, confirmation, biochemical, ADP Hunter fluorescence, primary and confirmatory (AID 624330); settings: MgcRacGAP-stimulated Rac1 GTP hydrolysis, at 30 µM, active compounds read high, GST-tagged Rac1 F28L mutant substrate;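 also: fluorescence reports GDP produced by GAP-driven GTP hydrolysis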
Sequence (Q9H0H5 whole entry, looked up): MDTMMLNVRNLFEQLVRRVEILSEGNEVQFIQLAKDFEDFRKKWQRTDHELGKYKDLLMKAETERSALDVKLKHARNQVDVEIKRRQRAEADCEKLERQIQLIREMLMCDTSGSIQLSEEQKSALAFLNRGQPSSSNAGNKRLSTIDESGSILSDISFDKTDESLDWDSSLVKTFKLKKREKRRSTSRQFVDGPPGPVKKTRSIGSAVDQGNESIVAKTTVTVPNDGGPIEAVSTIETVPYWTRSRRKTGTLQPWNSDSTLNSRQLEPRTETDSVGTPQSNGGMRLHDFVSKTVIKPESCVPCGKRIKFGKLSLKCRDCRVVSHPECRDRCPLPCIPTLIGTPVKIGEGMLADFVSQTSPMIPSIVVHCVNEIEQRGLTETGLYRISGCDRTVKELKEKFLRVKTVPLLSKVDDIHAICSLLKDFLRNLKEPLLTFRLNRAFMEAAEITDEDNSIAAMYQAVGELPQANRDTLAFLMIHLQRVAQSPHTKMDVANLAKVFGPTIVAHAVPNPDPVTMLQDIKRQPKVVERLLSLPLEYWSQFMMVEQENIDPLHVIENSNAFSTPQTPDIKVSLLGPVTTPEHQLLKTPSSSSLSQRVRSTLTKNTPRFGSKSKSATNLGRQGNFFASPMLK

SMILES | inhibition [%]
CC1=CC(C)(C)NC(=S)N1c1cccc2ccccc12 | 12.8
O=C(O)CSc1nnc(Nc2ccccc2)n1-c1ccccc1 | 1.56
COc1ccc(/C=C2\SC(=S)N(CC(=O)OCC(=O)Nc3ccc(C)cc3Cl)C2=O)cc1 | 1.09
CN1C[C@@H]2[C@@H]3C(=O)N(Cc4ccccc4)C(=O)[C@@H]3[C@](C)(C1=O)N2C(=O)c1ccc(Br)cc1 | 5.77
CCC(C(=O)OCC(=O)c1ccc(OC)cc1OC)c1ccccc1 (centres undefined) | 5.77
COc1ccccc1C(=O)NC(=O)COC(=O)c1nc(Cl)ccc1Cl | 8.9
Cc1cc(F)ccc1S(=O)(=O)N1CCCOC1CNC(=O)C(=O)NCc1ccc2c(c1)OCO2 (centres undefined) | 2.65
CCOC(=O)c1ccc(NC(=O)CC2OCCN(CC)C2=O)cc1 (centres undefined) | 7.78
CC(C)C(=O)Nc1cc(S(=O)(=O)Nc2cccc(Cl)c2)ccc1Cl | 12.6
CCCCc1c(C)c(C#N)c2nc3ccccc3n2c1Nc1c(C)n(C)n(-c2ccccc2)c1=O | 8.78
COc1ccc(/C=C/C(=O)OCC(=O)Nc2ccc3c(c2)OCO3)cc1 | 10.3
COc1cc(/C=C/C(=O)OCC(=O)Nc2ccc3c(c2)OCCO3)ccc1OCC#N | 5.37
COc1cccc(/C=C/C(=O)OCC(=O)Nc2ccc3c(c2)OCCO3)c1 | 14.2
COc1cccc(/C=C/C(=O)OCC(=O)Nc2ccc3c(c2)OCO3)c1 | 13
CCOC(=O)CC1C(=O)NCCN1C(=S)NC(=O)c1ccccc1OC (centres undefined) | 3.14
CCN(CC(=O)Nc1ccc(NC(C)=O)cc1)C(=O)c1cn(-c2ccccc2)nc1-c1cccs1 | 7.68
COc1ccc(C)cc1NC(=O)NC1CC(=O)N(c2ccc3c(c2)OCCO3)C1 (centres undefined) | 10.3
CC(/C=C/c1ccccc1)=N/O | 4.32
CCOc1ccc(/C=C\C(C)=N\O)cc1 | 8.33
COc1ccc(Cl)cc1C(=O)NCCN1CCOCC1 | 3.67
Cc1cccc(NS(=O)(=O)c2ccc(C)c(C(=O)NCC(c3ccco3)N3CCCCC3)c2)c1 (centres undefined) | 4.69
CC(=O)c1ccc2c(c1)N(C)c1ccccc1S2 | 18.2
COc1ccc(/C(C)=N/Nc2ccc(C(=O)O)cc2)cc1OC | -0.19
C/C(=N\Nc1ccc(C(=O)O)cc1)c1ccc(Br)cc1 | 14
C=CC(=O)N1c2ccccc2Sc2ccc(NC(=O)OCC)cc21 | 6.2

SMILES | inhibition [%]
COC(=O)c1ccc2c(c1)NC(=O)c1ccccc1S2 | 8.59
C/C(=N\NC(=O)c1ccccc1F)c1cccc(NC(=O)c2ccccc2)c1 | 4.16
C/C(=N\NC(=O)c1ccccc1F)c1cccc(NC(=O)c2ccc(C)cc2)c1 | 5.2
CCOC(=O)Nc1ccc2c(c1)N(C(=O)CN(C)C)c1ccccc1S2 | -22.2
Cc1ccc(CN2[C@@H](Cc3ccccc3)C(=O)CS2(=O)=O)cc1 | 3.43
O=C(NNC(=O)c1n[nH]c2ccccc12)c1ccccc1 | 4.79
CN1CCN(c2cc(C(F)(F)F)nc(-c3ccccn3)n2)CC1 | 1.81
C=CCn1c(SCc2ccc(C(=O)OC)cc2)nnc1-c1sc(N)nc1C | 3.61
COc1ccccc1CCNC(=O)NC1CCCCC1 | 3.38
Cc1ccccc1N(CC(=O)NCCc1ccccc1)C(=O)c1ccc(N2CCCC2)nc1 | -2.74
COc1cccc(OC)c1C(=O)NC(=S)NCc1cccnc1 | 6.24
CCC1CCCCN1C(=O)COc1ccc2c(c1)OCO2 (centres undefined) | 2.24
Cc1ccc(C(=O)c2c3ccc([N+](=O)[O-])cc3[n+]([O-])n2CCCN)cc1 | 8.83
C/C(=N\NC(=O)c1ccc(O)cc1)c1cccc(NC(=O)c2ccc(Cl)cc2)c1 | 8.52
CC(=O)Nc1cccc(/C(C)=N/NC(=O)c2ccc(O)cc2)c1 | 0.87
Cc1cccc(C(=O)Nc2cccc(C(=O)N3CCOCC3)c2)c1 | -5.11
COCCNC(=S)Nc1cc(OC)c(NC(=O)c2ccco2)cc1OC | 3.43
COCCNC(=S)Nc1cc2oc3ccccc3c2cc1OC | 17.8
CC(=O)N1CCc2c(sc(NC(=O)Cc3ccc(C)cc3C)c2C#N)C1 | -2.35
COc1ccc(/C=N/NC(=O)c2nc(-c3ccccc3)n(-c3ccccc3)n2)cc1 | -5.29
Cc1cccc(-n2cnc(C(=O)N/N=C/c3ccccc3)c2)n1 | 6.69
COc1ccc(/C=N/NC(=O)c2nc(-c3ccccc3)cc(-c3ccccc3)n2)cc1OC | 11.2
Cc1nn(-c2ccccc2)c(C)c1-c1cc(C(=O)N/N=C/c2ccc(O)cc2)[nH]n1 | 19.3
COc1ccc(/C=N/NC(=O)c2nc(-c3ccccc3)n(-c3ccccc3)n2)cc1OC | 6.46
COc1ccc(/C=N/NC(=O)c2nc(-c3ccccc3)cc(-c3ccccc3)n2)cc1O | 24.5

SMILES | inhibition [%]
Cc1cc(C(=O)N/N=C/c2c(C)nn(-c3ccccc3)c2C)n[nH]1 | -3.78
Cc1cccc(-n2cnc(C(=O)N/N=C\c3ccc(Br)cc3)c2)n1 | 12.1
O=C1CCC2(CC1)NC(=O)N(c1ccccc1)N2 | -10.2
O=C1CNC(=S)N1CCOc1ccccc1 | -1.2
COc1ccc(S(=O)(=O)Nc2cc(C(=O)NCCC(C)C)ccc2N2CCOCC2)cc1 | -3.38
CCOc1ccc(-c2cc(C(=O)N3CCCC3)c3ccccc3n2)cc1 | 1.87
CCOC(=O)COc1ccccc1-c1ccno1 | 5.09
COc1ccc(S(=O)(=O)Cc2ccc(C(=O)NCC(OC)OC)o2)cc1 | 5.28
CCC1C(=O)NCCN1C(=O)c1cc(COc2cc(C)ccc2C)on1 (centres undefined) | 13.8
O=C(NCc1cccnc1)c1ccccn1 | 3.14
O=C(Nc1cnccn1)Nc1ccc(Cl)cc1Cl | -2.37
O=C(CCc1c[nH]c2ccccc12)NCCc1ccccc1 | 7.24
O=C(CCc1c[nH]c2ccccc12)NCCc1ccc(Cl)cc1 | 6.06
Cc1ccc(NC(=O)C(OC(=O)c2cnc(C)cn2)c2ccccc2)c([N+](=O)[O-])c1 (centres undefined) | 4.33
O=C(COc1ccc2cc(Br)ccc2c1)N1CCCC1 | 8.08
Cc1[nH]nc(-c2ccc(O)c(C)c2O)c1Oc1ccccc1 | 18.4
CCCOC(=O)c1ccc(Oc2c(-c3ccc(O)cc3O)n[nH]c2C)cc1 | 19.3
CCOc1ccc(-c2n[nH]c(C)c2Oc2ccc(OC)cc2)c(O)c1 | 11
COc1ccc(-c2[nH]ncc2-c2csc(C)n2)c(O)c1 | 13.3
O=S(=O)(N/N=C\c1ccccc1O)c1ccc(Cl)cc1 | 6.73
O=C1CC(C(=O)Nc2ccc(Cl)cc2)S/C(=N\N=C\c2ccco2)N1 (centres undefined) | 10.6
c1ccc(CCNc2ccnc3cc4ccccc4cc23)cc1 | 13.8
COc1ccc(Nc2ccnc3ccccc23)cc1 | 3.59
COCCN1C(=O)N(c2ccccc2)C(=O)C1CC(=O)Nc1cc(OC)cc(OC)c1 (centres undefined) | -13.2
COC(=O)C(Cc1cncn1COCc1ccccc1)NC(=O)OC(C)(C)C (centres undefined) | 4.31

SMILES | inhibition [%]
Cc1ccc2[nH]c3c(N4CCN(Cc5ccccc5)CC4)ncnc3c2c1 | 22.2
c1ccc(CN2CCN(c3ncnc4c3[nH]c3ccccc34)CC2)cc1 | 20.2
O=C(CCCc1ccccc1)Nc1ccnn1C1CCN(Cc2ccccc2F)CC1 | 7.8
Cc1occc1C(=O)NNC(=O)C1CCCC1 | 0.63
COc1ccc(N2CCN(C(C)C(=O)N(C)Cc3ccccc3)CC2)cc1 (centres undefined) | 11
COc1ccc(CN2CCC(Cc3ccccc3)CC2)cc1OC | 29.4
COc1cc(OC)cc(C(=O)N2CCN(Cc3cccc(F)c3)CC2)c1 | 27.4
COc1ccc(CN2CCN(C(=O)c3cccc4ccccc34)CC2)cc1OC | 30.3
CNC(=O)NC(=O)C(C)N1CCN(C/C=C/c2ccccc2)CC1 (centres undefined) | -5.37
COc1ccc(CN2CCN(C)CC2)cc1OCc1ccccc1 | 8.63
COc1cccc(CN2CCSCC2)c1 | 16.8
COc1ccc(CN2CCOCC2)cc1OC | 11.6
O=C(CN(c1ccccn1)S(=O)(=O)c1ccccc1)N/N=C/c1cccc([N+](=O)[O-])c1 | 6.03
CC(NC(=O)C1CCN(c2nnc(N3CCCC3=O)s2)CC1)c1ccccc1 (centres undefined) | 1.18
Cc1nn(-c2cc(C(F)(F)F)ccc2Cl)c2nc(C(F)(F)F)[nH]c(=O)c12 | 6.22
CCN1C(=O)CC(N2CCN(c3cccc(OC)c3)CC2)C1=O (centres undefined) | 7.87
COc1cc(OC)c(OC)cc1CN1CCN(Cc2cccc(F)c2)CC1 | 9.82
COc1ccc(CN2CCN(C(C)C(=O)N3CCc4ccccc43)CC2)cc1OC (centres undefined) | 7.8
COc1cc(CN2CCN(Cc3ccc(C)cc3)CC2)c([N+](=O)[O-])cc1OC | 31.1
COc1cc(CN2CCN(Cc3ccc([N+](=O)[O-])cc3)CC2)c([N+](=O)[O-])cc1OC | 28.4
COc1ccc(CN2CCN(S(=O)(=O)c3ccc(F)cc3)CC2)cc1OC | 19.8
COc1ccc(CN2CCN(c3ccccc3OC)CC2)c(OC)c1 | 25.9
CC(C(=O)N(C)Cc1cccc(F)c1)N1CCN(S(=O)(=O)c2ccc3c(c2)OCCCO3)CC1 (centres undefined) | 4.74
COc1ccc(CN2CCN(c3ncccn3)CC2)c(OC)c1 | 9.88
